This is part of a sample that, as a whole, favours compounds with a hit. Of some 83,000 tested, about 20% had one in any assay.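 For each line, cells grew in 96-well plates with the test compound present at a single concentration for 48 hours.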 Values without a mark were called inactive. Calls of active or inactive are those of the source. How the source made its calls: active means growth percent below 10; inactive means the rest.

In this assay the test system is MDA-MB-468 breast. Description: NCI-60 one-dose screen, 48 h (100 = growth as untreated, 0 = no growth, -100 = all killed). The settings on record: 10 µM unless noted.
As to `Cc1[nH]n(C(=O)c2ccncc2)c(=O)c1N=Nc1ccc(S(=O)(=O)Nc2ccncn2)cc1`, the growth was 103%.

With `COc1cc(/C=C2\C(=O)Nc3cc(C)c(O)cc32)cc(OC)c1OC`, the growth is 29.3%. `OCC1OC(OC2C(O)C(CO)OC2(CO)OC2OC(CO)C(O)C(O)C2O)C(O)C(O)C1O` (centres undefined): the growth was 112%. Then `COc1cccc(-c2nc3sccn3c2-c2ccnc(NCCCNS(=O)(=O)c3ccccc3)n2)c1`, with 52%; and `COc1cc2c(cc1O)CC[C@@H]1[C@@H]2CC[C@]2(C)[C@@H](NCCN(C)C)CC[C@@H]12`, with -85.1% (active); and `C=C1NC(=O)C(C(C)CC)NC(=O)C2CSCC(NC(=O)CCC(=O)O)C(=O)NC(Cc3ccccc3)C(=O)NC(C)C(=O)NC(CC(C)CC)C(=O)NC(C(=O)NC(Cc3ccccc3)C(=O)N3CCCC3C(=O)N2)C(C)OC(=O)C(CO)NC(=O)C(C(O)COC)N(C)C(=O)C(C(C)C)NC(=O)C(CC(C)CC)NC1=O` (centres undefined), with 0.0436% [6 µM] (active). Then `CCCCCCC(=O)Nc1ncc(Cc2ccc(C)cc2)s1`, with 28.4%; and `Nc1nsc(C(=O)c2ccc(O)cc2)n1`, with 105%; and `O=C(/C=C/c1ccccc1)c1ccccc1O`, with 64.4%. In the case of `COc1cc(/C(C)=C(\c2ccc(Cl)cc2)c2ccc(OCCN(C)C)cc2)ccc1F`, the growth was 45.6%. Regarding `CCOC(=O)c1cnn(CC(C)O)c1NC(=O)NCc1cccc(F)c1` (centres undefined), the growth was 105%. Then `O=C(Oc1cccnc1)c1ccsc1Nc1ccnc(C(F)(F)F)c1`, with 17%. Regarding `CCOC(=O)c1ccc2c(c1)[n+](=O)c(C(C)=O)c(C(F)(F)F)n2[O-]`, the growth was -37% (active). For `CCOC(=O)c1csc(-c2ccc(COC(=O)c3ccccc3)o2)n1` the value was 115%. With `C=C1C(=O)O[C@H]2[C@H]1CC/C(COC(=O)c1cc3cc(F)ccc3[nH]1)=C\CC[C@@]1(C)O[C@@H]21`, the growth is -63.2% (active). Then `CCOC(=O)c1cc(C(=O)c2cc(OC)cc(OC)c2)n2ccc3ccccc3c12`, with 74.5%; and `COc1cc2oc(-c3cccc(C(=O)Nc4ccccc4)c3)cc(=O)c2c(O)c1OC`, with 69.4%; and `Clc1ccc2c(NCCCNc3nc(-n4ccnc4)nc4ccccc34)ccnc2c1`, with 53.3%.

Regarding `Cn1cnc([N+](=O)[O-])c1S(=O)(=O)Oc1cccc2ccccc12`, the growth was 58.9%.

Consider `C#CCOc1ccc2ncnc(Nc3cccc(NC(=O)CCl)c3)c2c1`, for which the growth was 68.5%. For `CC[C@@H](C(=O)[C@@H](C)[C@@H](O)[C@H](C)[C@@H]1O[C@@H]([C@@H](CC)C(=O)NCCc2ccc(F)cc2)CC[C@@H]1C)C1O[C@]2(C=CC(=O)[C@]3(CC[C@@](C)([C@H]4CC[C@](O)(CC)[C@H](C)O4)O3)O2)[C@H](C)C[C@@H]1C` (some centres undefined) the value was 13.5%; for `c1ccc2cc(Cn3c[n+](Cc4ccc5ccccc5c4)c4ccccc43)ccc2c1`, -21% (active); for `O=c1[nH]c(Cc2nc3ccccc3s2)nc2cc(Br)ccc12`, 92.4%. For the molecule `Nc1ccc(-c2nn3c(CCC(=O)c4nc5ncccc5[nH]4)nnc3s2)c(O)c1`, the growth is 74.6%.

Regarding `COc1ccc(C(=O)c2sc3nc4c(cc3c2N)CCCC4)cc1OC`, the growth was -5.94% (active). Take `O=C(CN1CCOCC1)Nc1ccc2ncnc(Nc3ccc(Oc4cccc(F)c4)c(Cl)c3)c2c1`: the growth was -17.1% (active).

`Cc1ccc(NC(=O)c2sc3nc4c(cc3c2N)C(=O)CCC4)cc1Cl`: the growth was 105%. Then `Cc1cc2nc3ccc(N=Nc4ccc(N(C)C)cc4)cc3n(-c3ccccc3)c-2cc1=N`, with -89.4% (active); and `COc1ccc(-c2cc(-c3ccc(Cl)cc3)c(C#N)c(=O)n2CCCCCC(=O)Nc2ccccc2N)cc1`, with 53.1%. Consider `COc1cc(-c2nn(C(=O)NCCN3CCN(C)CC3)cc2-c2ccncc2)ccc1Cl`, for which the growth was 60.9%. For `COc1ccc(O)c(-c2cc(-c3ccccc3)c(C#N)c(=O)[nH]2)c1`, the growth was 92.8%. Then `NS(=O)(=O)c1cccc(Nc2nc(SCC(=O)c3ccc(Br)cc3)nc3ccccc23)c1`, with 61.3%; and `COc1ccccc1S(=O)(=O)Nc1ccc2c3c(cc(-c4ccoc4)nc13)C(=O)N2C`, with 39.7%. Then `C#CCN(C)CCCOc1ccc(NCc2ccc(C(=O)NO)cc2)cc1Cl`, with -5.18% (active); and `Cn1ccnc1C(=O)/C=C/c1ccc(CNC(=O)c2ccc(S(F)(F)(F)(F)F)cc2)cc1`, with 23.3%; and `COc1ccc(OC)c(Nc2nc(-c3c(C)nc4sccn34)cs2)c1`, with 24.5%.

For the molecule `NC(=O)c1c(NC(=O)c2cccs2)sc2c1CCC(=O)C2`, the growth is 65.2%.

`O=C(CN1C(=O)CCC1=O)Nc1ncc(Cc2ccc(F)cc2)s1`: the growth was 109%.

Consider `CCOc1ccc(/C=C(\C#N)c2cc3ccccc3[nH]2)cc1`, for which the growth was 33.4%.

Values taken from PubChem BioAssay (NCI).
